Experimental data published in PubChem BioAssay (NCI).
The panel holds about 83,000 compounds, 20% with a hit somewhere; the sample as a whole holds those more often.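 The endpoint reported here, percent growth, reads 100 for growth as untreated, 0 for no net growth and -100 for all cells dead.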 Activity calls are given as the source filed them.

test system: ACHN renal; assay: NCI-60 one-dose screen, 48 h (100 = growth as untreated, 0 = no growth, -100 = all killed); conditions: 10 µM unless noted
Method: Growth inhibition of the ACHN human tumor cell line is measured as a screen for anti-cancer activity. Cells are grown in 96 well plates and exposed to the test compound for 48 hours. Compounds are tested at a single concentration, which is 10^-5 M for most compounds. The reported endpoint is percent growth (GI% or GIPRCNT), where numbers from 0 - 100% represent growth inhibition, and numbers from -100% - 0 represent cell death. For example, a value of 40 represents 60% growth inhibition. A value of 0 means no net growth occurred over the course of the experiment. A value of -40 indicates 40% of cells at the beginning of the experiment died by the end of the experiment. A value of -100 means all cells are dead at the end of the experiment.
NCI-60 Human Tumor Cell Lines Screen was performed using the standard one-dose NCI protocol, which is described in more detail at https://dtp.cancer.gov/discovery_development/nci-60/default.htm.
Compounds with GIPRCNT values below 10 were considered active. Activity score was based on GIPRCNT using the following formula: […]
Score is 0 for GIPRCNT values of 100 or above, 50 for GIPRCNT values of 0, and 100 for GIPRCNT values of -100.

SMILES | growth
CC1CN(C(C)C)C(=S)N(c2ccccc2)C1=O (stereo not given) | 100% (inactive)
CCC(C)[C@@H]1NC(=O)[C@@H]2CCCN2C(=O)[C@H](Cc2ccccc2)NC(=O)[C@@H]2CCCN2C(=O)[C@H](Cc2ccccc2)NC(=O)[C@@H]2CCCN2C(=O)[C@H](Cc2ccccc2)NC1=O (stereo not given in full) | 103% (inactive)
CN1CCN(Cc2ccc(NC(=O)c3cncc(C#Cc4cncc5nccnc45)c3)cc2C(F)(F)F)CC1 | 24% (inactive)
Clc1cccc(Nc2nc(Nc3cnc4ccccc4c3)c3[nH]cnc3n2)c1 | 73.5% (inactive)
COc1ccc(-n2cc(-c3ccccc3)c3c(SCC(=O)N/N=C/c4ccc([N+](=O)[O-])cc4)ncnc32)cc1 | 105% (inactive)
CN1Cc2c(cc(CN3CCCCC3)n2C)C(c2ccc(Br)cc2)C1 (stereo not given) | 98.1% (inactive)
NC(CC(=O)O)C(=O)OCc1ccccc1 (stereo not given) | 97.1% (inactive)
CCCCCCCCCCCCCCCCCCNC(=O)[C@H]1CSC(c2ccc(OC)c(F)c2)N1 (stereo not given in full) | 87.8% (inactive)
CCOC(=O)C(Cc1cc(I)c(O)c(I)c1)NC(=O)c1ccccc1 (stereo not given) | 93.5% (inactive)
C=C1CC[C@@H]2[C@](C)(COC(C)=O)[C@H](OC(C)=O)CC[C@@]2(C)[C@@H]1CC(NCc1ccc(F)cc1)C1=CCOC1=O (stereo not given in full) | 50.9% (inactive)
O=C1/C(=C\c2cn(C(=O)c3ccc(Cl)cc3)c3ccccc23)c2ccccc2N1c1c(Cl)cccc1Cl | 97.6% (inactive)
Cc1cc(=O)oc2cc(Oc3nc(-c4cccs4)cn4c(-c5cccs5)cnc34)ccc12 | 57.3% (inactive)
Cc1ccc(Nc2nc(N)nc(Nc3ccc4ccccc4c3)n2)cc1 | 46.6% (inactive)
CC(=O)CC(C)(C)c1ccc(Cl)cc1 | 102% (inactive)
Cc1cccc(NC(=O)c2sc3nc4c(cc3c2N)C(=O)CCC4)c1 | 51.9% (inactive)
COc1cc(C#N)cc(OC)c1OCCN(CCOc1c(OC)cc(C#N)cc1OC)S(=O)(=O)c1ccc(C)cc1 | 97.5% (inactive)
Clc1ccc(-c2nnc(COc3ccccc3Cl)o2)cc1 | 22.7% (inactive)
Oc1cc(O)c2c(=S)cc(-c3ccc(Cl)cc3)oc2c1 | 23.6% (inactive)
Nc1nc2ccc(-c3nc4ccc5[nH]ncc5c4c4c3CCC4)cc2s1 | 17.7% (inactive)
CCCCN(CC)CCCCCCCCCCN1CCCc2cc(OC)ccc21 | 76.7% (inactive)

SMILES | growth
O=C(/C=C/c1ccc(Cl)cc1)c1ccc(O)c(CN2CCN(c3cc4c(cc3F)c(=O)c(C(=O)O)cn4C3CC3)CC2)c1 | 32.5% (inactive)
CN(C)c1ccc(C2Nc3ccccc3-n3cccc32)cc1 (stereo not given) | 86.6% (inactive)
COc1ccc2nc3cc(Cl)ccc3c(N3CCN(c4nccc(Nc5ccccc5)n4)CC3)c2c1 | 52.1% (inactive)
C=C1CC2(OC1=O)C(=O)N(CCCCCCCCCCCCN1C(=O)C3(CC(=C)C(=O)O3)c3ccccc31)c1ccccc12 (stereo not given) | 97.8% (inactive)
CCCCCCCCCCCCCCCCCCSC1=CC(=O)C(OC)=C(OC)C1=O | 93.1% (inactive)
CC(C)[C@@H]1CC[C@]2(C(=O)NCCCCN=C(N)N)CC[C@]3(C)[C@H](CC[C@@H]4[C@@]5(C)CCC(=O)C(C)(C)[C@@H]5CC[C@]43C)[C@@H]12 | 79.6% (inactive)
COc1ccccc1N1CCN(CCn2c(=O)c3c(c4ccccc4n3C)n(C)c2=O)CC1 | 98.5% (inactive)
CN1CCN(Cc2ccc(NC(=O)c3[nH]ncc3Nc3ncnc4c3CCC4)cc2)CC1 | -10.8% (active)
CCOC(=O)CC(=O)c1c(C)cc(C)cc1C | 83.7% (inactive)
O=C1CC(c2nc3ccccc3s2)CN1C1CCCCC1 (stereo not given) | 98.5% (inactive)
CN1CCN(Cc2ccc(NC(=O)c3[nH]ncc3Nc3ncnc4[nH]ccc34)cc2)CC1 | 5.97% (active)
CC(=O)Nc1ccc2c(c1)c(NC(C)=O)nn2C(=O)Nc1ccc(Cc2ccccc2)cc1 | 65.8% (inactive)
Nc1nc2c(c3ncccc13)C(c1cccc(Br)c1)Cc1ncccc1-2 (stereo not given) | 43% (inactive)
CN1C2CCC1/C(=C\c1ccc(Cl)cc1)C1=C2[C@@H](c2ccc(Cl)cc2)C(C#N)=C(N)O1 (stereo not given in full) | 93.9% (inactive)
CCOC(=O)c1c2c(n3ccc(NC(=O)CCN4CCOCC4)cc13)C(=O)c1ncccc1C2=O | 16.5% (inactive)
O=C1C2CC=CCC2C(=O)N1CNc1ccc(Cl)cc1 (stereo not given) | 88.8% (inactive)
O=C1Nc2ccc(Br)cc2C12CC(c1ccccc1)=NN2 (stereo not given) | 49.1% (inactive)
O=S(=O)(Nc1ccc(Cl)cc1Cl)c1ccc(-c2cnc(C3CC3)o2)cc1 | 53.6% (inactive)
COc1ccc(-c2cc(NC(=O)Nc3ccc(O)cc3)no2)cc1 | 55.4% (inactive)
Cn1cc(-c2ccc(-c3cn(C)c4ncccc34)[nH]2)c2cccnc21 | 4.29% (active)
